# Laboratory results as given in PubChem BioAssay AID1045 (SRMLSC, 2008).
# The campaign covered roughly 1,500 compounds. About 1,400 (93%) were called active. How the calls were made is not given here. The set was probably picked from earlier hits. Only a sample is shown. Entries with a potency or affinity are not part of this list.
# Assay: growth suppression of beta-catenin-knockout colon cells, dose response, cell-based, HCT116, human colon tumor (AID 1045)
# Details: CellTiter-Glo, 60 h; series mostly up to 30 µM; viability: at the top concentration
row,Compound,viability
1,Cc1[nH]nc2c1C(C1CC=CCC1)C(C#N)=C(N)O2 (stereo not drawn),96.1% (inactive)
2,Cc1cc(C)c2c(=O)n(CC(=O)NCCCN3CCOCC3)sc2n1,83.9% (inactive)
3,N/C(=N\c1nc(C(F)(F)F)cc(=O)[nH]1)Nc1ccc(Cl)cc1,90.8% (inactive)
4,OCCn1c(C(F)(F)F)nc2ccccc21,90.5% (inactive)
5,COC(=O)Nc1nc2c(s1)CCCC2,104% (inactive)
6,O=C(N/N=C/c1ccc(O)c(O)c1O)/C(=C/c1ccc([N+](=O)[O-])cc1)NC(=O)c1ccccc1,81.1% (inactive)
7,COc1ccc(N2CCN(C(c3cc(OC)ccc3OC)c3nnnn3CC3CCCO3)CC2)cc1 (stereo not drawn),89.4% (inactive)
8,Cc1cccc(CS(=O)(=O)c2nnc([C@H](Cc3ccccc3)NC(=O)OC(C)(C)C)o2)c1,92.4% (inactive)
9,CCCCS/C(N)=N/N=C/c1ccccc1O,97.4% (inactive)
10,CC(C)c1cc(=O)oc2c3c4c(cc12)CCCN4CCC3,86.2% (inactive)
11,CN1/C(=C\C(=S)NC(=O)c2ccc([N+](=O)[O-])cc2)C(C)(C)c2ccccc21,94.3% (inactive)
12,O=S(=O)(c1cccc2ccccc12)N1CCSC1,96.6% (inactive)
13,CCCCn1c(=NC(=O)c2ccco2)c(C(=O)OCC)cc2c(=O)n3ccccc3nc21,81.3% (inactive)
14,Cc1cc(Nc2ccccc2)nn1C(=O)c1ccccc1,98.3% (inactive)
15,CCCC(=O)Nc1ccc(C)c(O)c1,93.3% (inactive)
16,COC(=O)c1cc(OC)c(OC)cc1NC(=O)c1ccccc1,89% (inactive)
17,OC1(c2cccc(C(F)(F)F)c2)CCN(c2ccc(-c3ccccc3)nn2)CC1,93.7% (inactive)
18,CCN(CC)c1ccc(N=Cc2ccc(N(CC)CC)cc2O)cc1,87.8% (inactive)
19,CCCCNC(=O)Nc1c(C(=O)OC)[nH]c2ccc(C)cc12,81.5% (inactive)
20,CN(C)S(=O)(=O)c1cccc(NC(=O)COC(=O)c2cccc(S(=O)(=O)N3CCc4ccccc4C3)c2)c1,91.7% (inactive)
21,c1ccc2c(c1)CCCC2C1=NCCN1 (stereo not drawn),96.7% (inactive)
22,O=C(Nc1cccc2ccccc12)c1onc2c1CCCC2,87.9% (inactive)
23,COc1ccc(NC(=O)CCCn2c(=O)c3sccc3n(Cc3ccccc3)c2=O)cc1,90.1% (inactive)

row,Compound,viability
1,OC1C2CN3CCN(C2)CC1(Cc1ccccc1)C3 (stereo not drawn),97.8% (inactive)
2,O=C(c1ccc2c(=O)n(CC3CCCO3)c(=S)[nH]c2c1)N1CCN(c2ccccc2)CC1 (stereo not drawn),99.5% (inactive)
3,CCOC(=O)N1CCN(C(=O)c2nn(-c3ccc(C)cc3)c(=O)c3c2c2ccccc2n3C)CC1,88.9% (inactive)
4,C=CCNc1nnc(SC2CC(=O)N(c3ccc(OC)cc3)C2=O)s1 (stereo not drawn),101% (inactive)
5,COc1ccc(S(=O)(=O)CCC(=O)N(C)c2ccc(OC)cc2OC)cc1,87% (inactive)
6,Cc1c(Cl)ccc2sc(NC(=O)CN3C(=O)c4ccccc4C3=O)nc12,101% (inactive)
7,CCCCN1C[C@H](O)[C@@H](O)[C@H](O)[C@H]1CO,99.3% (inactive)
8,O=C(COC(=O)c1c2c(nc3ccccc13)CCCC2)Nc1ccc2c(c1)OCO2,83.9% (inactive)
9,O=C(COC(=O)c1cccnc1Nc1cccc(C(F)(F)F)c1)NCc1ccc2c(c1)OCO2,84.7% (inactive)
10,CCOC(=O)Cn1c2ccccc2c2nc3ccccc3nc21,89.9% (inactive)
11,Cc1ccc(Cn2nc(C)c(NC(=O)CSc3nc4c(c(C(F)(F)F)n3)CCc3ccccc3-4)c2C)cc1,90.2% (inactive)
12,COc1ccc(CCn2c(N)c(C(=O)NCc3ccco3)c3nc4ccccc4nc32)cc1OC,81.8% (inactive)
13,COc1ccccc1CN=Cc1[nH]c2ccc(Br)c(Cl)c2c1O,80.3% (inactive)
14,COc1ccc(C(=O)OCC(=O)c2cc(OC)ccc2OC)c(OC)c1,88.4% (inactive)
15,O=C1[C@H]2[C@H]3[C@H](O)[C@H](O)C/C(=N\OC[C@@H](O)COCc4ccco4)[C@@H]3CC[C@H]2C(=O)N1c1ccc(F)cc1F,93.9% (inactive)
16,CCCNC(=O)OC[C@H]1O[C@H](CCO/N=C/[C@@H](NS(=O)(=O)c2ccc(C)cc2)[C@H](C)/C=C/CC(=O)OC)C=C[C@@H]1Oc1ccc(OC)cc1,90.3% (inactive)
17,O=C(Nc1ccccc1Cl)NC1(C(=O)N2CCCC2)CCCCC1,94.7% (inactive)
18,Cc1ccc(C(=O)c2coc3c2C(=O)C(=O)c2ccccc2-3)cc1,91.4% (inactive)
19,CCCC(=O)Nc1sc2c(c1C#N)CCCCC2,98.2% (inactive)
20,CCN1CCN(Cc2ccc(OCc3ccccc3)cc2)CC1,86.3% (inactive)
21,S=C(NCCc1ccc(Cl)cc1)Nc1ccc(Cl)cc1Cl,84.2% (inactive)
22,O=C(Nc1cccc(C(F)(F)F)c1)NC1CCCCC1,93.5% (inactive)
23,C=C1C(O)C[C@H]2C(=C)CCC3[C@H](OC(=O)[C@]3(O)CO)[C@@H]12 (stereo partly drawn),103% (inactive)

row,Compound,viability
1,Cc1ccc2cc3cc(C(=O)NCc4ccc5c(c4)OCO5)oc3nc2c1,90.1% (inactive)
2,Nc1nnc(SCc2ccc(Cl)cc2)s1,91.9% (inactive)
3,O=C(NC(=S)Nc1ccc2c(c1)OCO2)c1ccc(Cl)cc1,87.5% (inactive)
4,COC(=O)CN1C(C)=Nc2ccc(Br)cc2C1c1ccccc1 (stereo not drawn),91.8% (inactive)
5,COC(=O)C1=C(C)N(Cc2ccco2)C(=O)N[C@@H]1c1cccc(C(F)(F)F)c1,83% (inactive)
6,CCN1CCN(c2cc(C)c3cc(NC(=O)c4ccc5c(c4)OCO5)ccc3n2)CC1,87.7% (inactive)
7,CCN(CC)S(=O)(=O)c1ccc(NC2CCCc3ccccc32)nc1 (stereo not drawn),83.6% (inactive)
8,COc1ccc(-c2cc(C(F)(F)F)nc(S(C)(=O)=O)n2)cc1OC,81.2% (inactive)
9,O=C(Nc1cccc(-c2nnc(-c3ccccc3)o2)c1)C1CCCCC1,95.4% (inactive)
10,Cc1ccccc1NC(=O)c1ccc2c(c1)OCCO2,88.1% (inactive)
11,CSc1n[nH]c(NCc2cccs2)n1,102% (inactive)
12,Cc1cc(C)n(C(=O)CNc2ccc(C)c(C)c2)n1,91.1% (inactive)
13,CCCC/C(C)=N\NC(=O)CNS(=O)(=O)c1ccc([N+](=O)[O-])cc1,97.5% (inactive)
14,COc1ccc(-n2c(O)c(/C=N/NS(=O)(=O)c3ccc(C)cc3)c3ccccc3c2=O)cc1OC,80.6% (inactive)
15,COCCN1C(=O)c2oc3ccccc3c(=O)c2C1c1ccc(OC)c(OC)c1 (stereo not drawn),89.8% (inactive)
16,O=C(Nc1cccc(C(F)(F)F)c1)/C(=C\c1ccco1)NC(=O)c1cccs1,82% (inactive)
17,O=C(Nc1ccc(-c2nc3ccccc3o2)cc1)c1cccnc1,103% (inactive)
18,O=C(NCc1ccco1)C1CCN(S(=O)(=O)Cc2ccccc2)CC1,98.3% (inactive)
19,CCOC(=O)c1c(-c2ccc(C)cc2)csc1NC(=O)/C(C#N)=C/c1ccc(O)c(OC)c1,90.9% (inactive)
20,Cc1ccc(C(=O)NCCc2nnc(SCC(=O)Nc3nc(-c4ccccc4)cs3)n2C)cc1,92.9% (inactive)
21,CCn1c(Cc2ccc(OC)cc2)nnc1SCC(=O)Nc1cccc(C(=O)OC)c1,103% (inactive)
22,COc1ccc(-c2cc(C(F)F)n3ncc(C(=O)n4ccnc4C)c3n2)cc1,86.4% (inactive)
